Bioassay records (PubChem)
The list is not random: actives were taken first. Their share in the collection is about 0.71%.
Epigenetic derep – regulators of epigenetic silencing causing reporter derepression in mouse cells; 280,000 tested, 0.2% active; murine LDR cells, GFP reporter derepression, 30 h; Potency, µM (doses to about 53.9 µM), without a hit: top-dose GFP activation, most hits filed as activators; AID 1865; further: potency means the concentration at half of the fitted maximal effect; % of control where 0% means no effect; nearly all actives have a fitted effect of over 60% in size
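Murine LDR cells carrying a silenced, genomically integrated CMV-driven GFP reporter were exposed to compound for 30 hours at 37 C. After PBS washes, GFP-positive cells (20–120 um objects) were counted by laser-scanning microplate cytometry.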
TexasRed fluor – counter-screen for TRb-SRC2 inhibitors: fluorescence interference | TRb/SRC2 Texas Red total fluorescence interference | Potency, µM (series often up to 106 µM), without a hit: at the top dose fluorescence change, negative = quenching | 280,000 tested, 0.29% active; active means well fitted curve in either direction with a large enough effect; inconclusive means small, poorly fitted or top-dose-only effect; further: potency means the concentration at half of the fitted maximal effect; on the % scale 0 is the no-effect control and ±100 the full control effect
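Human TRβ ligand-binding domain (0.6 uM) and Texas Red SRC2 peptide (20 nM) in Tris buffer with 1 uM T3 and 5% DMSO were incubated with pinned compound for 5 hr at ambient temperature. Total fluorescence was computed as S + 2P (555/632 nm).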
RGS12 GoLoco inh – inhibitors of human Gai1-RGS12 GoLoco interaction (red fluorophore). Gai1:RGS12 GoLoco peptide FP, rhodamine, 10 min. Potency, µM (doses to about 61.6 µM), for inactives: at the top dose activity, negative = inhibition, usual class: inhibitors. 230,000 tested, 0.44% active; active means well fitted inhibition curve with a large enough effect, not every such curve was filed as active; inactive means no such curve, though single readings can be large or run the other way; further: potency means the concentration at half of the fitted maximal effect; on the % scale 0 is the no-effect control and ±100 the full control effect; nearly all actives have a fitted effect of over 30% in size
TRb-SRC2 inh – disrupts binding of human TR beta to SRC2; 280,000 tested, 0.065% active; Potency, µM (doses to about 106 µM), for inactives: top-dose activity change, negative = inhibition, hits mostly inhibitors; P10828; TRbeta-SRC2 peptide binding, fluorescence polarization; receptor liganded with 1 µM T3;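 further: potency means the concentration at half of the fitted maximal effect; plate controls were bound peptide for no effect and peptide without receptor for full effect; nearly all actives have a fitted effect of over 50% in size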
Target sequence (P10828 whole entry, looked up): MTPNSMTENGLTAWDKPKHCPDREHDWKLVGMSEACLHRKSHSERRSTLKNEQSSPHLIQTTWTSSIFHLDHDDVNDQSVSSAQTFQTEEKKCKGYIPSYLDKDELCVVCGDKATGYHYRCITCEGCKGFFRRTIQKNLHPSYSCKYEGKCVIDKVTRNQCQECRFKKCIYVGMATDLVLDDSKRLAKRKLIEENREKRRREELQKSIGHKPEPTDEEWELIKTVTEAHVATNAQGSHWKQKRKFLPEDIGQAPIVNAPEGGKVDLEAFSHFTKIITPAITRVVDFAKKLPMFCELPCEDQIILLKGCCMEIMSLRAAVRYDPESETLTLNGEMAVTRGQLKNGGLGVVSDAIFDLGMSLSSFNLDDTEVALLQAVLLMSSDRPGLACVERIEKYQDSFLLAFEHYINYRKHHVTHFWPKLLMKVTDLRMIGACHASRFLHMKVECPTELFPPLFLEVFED
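TRb LBD 0.6 uM + Texas Red SRC2 peptide 20 nM, 1 uM T3, Tris buffer w/ 5% DMSO; compound pinned, 5 h RT; FP read ex 555/em 632; normalized to unbound and bound controls.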
CBFb-RUNX1 inh – blocks binding between human CBF-beta and RUNX1; 230,000 tested, under 10 active; Potency, µM (titrated, usually from 59.8 µM), without a hit: top-dose activity, negative = inhibition, most hits filed as inhibitors; AlphaScreen CBFb-His/RUNX1-biotin binding, biochemical; Q01196+Q13951; further: % of control where 0% means no effect
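Room-temperature protein-protein interaction test with 30 nM each of His-tagged CBF-beta and biotinylated RUNX1, 15 min with compound, then 90 min with nickel plus streptavidin beads. Signal read in AlphaScreen mode.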
Numbers without * were called inactive; ? = inconclusive; nt = not tested or not shown; ! = not active in a repeat; [ ] = dose if it differs, or a comment. Unless noted, the call rests on the fitted dose curve; in most records, active means well fitted curve in the direction sought with a large enough effect; inconclusive means small, poorly fitted or top-dose-only effect, or another doubt; inactive means no such curve, though single readings can be large; an effect the other way counts as inactive or inconclusive.

SMILES	Epigenetic derep	TexasRed fluor	RGS12 GoLoco inh	TRb-SRC2 inh	CBFb-RUNX1 inh
CCSc1ncc(Cl)c(C(=O)Nc2nc3ccc(Cl)cc3s2)n1	0%	10%	nt	2%	nt
N#C/C(=C\Nc1ccc2cn[nH]c2c1)c1nc(-c2ccccc2)cs1	-2%	0%	26%	-11%	nt
CCCCCCCC/C=C\CCCCCCCC(=O)OC	nt	0%[201 µM]	nt	7%[201 µM]	nt
COc1ccc(/C=C/c2nc3ccccc3n2C)cc1	1%	-6%	10%	2%	17%
N#CC(C#N)=c1ccc2c(c1)NC1(CCCCC1)N=2	6%	45µM*[fluorescent]	156%	?	-27%
CN(C)S(=O)(=O)N1C(=O)c2ccccc2C1=O	1%	-2%	12%	-1%	5%
CCOCCOCCOC(C)=O	nt	-5%[201 µM]	nt	6%[201 µM]	nt
CN(C)c1ccc(N/C=C/C(=O)C(C)(C)C)cc1	1%	?	-5%	45µM*	-14%
CCN1C/C(=C/c2cccs2)c2nc3ccccc3c(C(=O)O)c2C1	-1%	-1%	7%	2%	-8%
CC(C)NC[C@H]1CCc2cc(CO)c([N+](=O)[O-])cc2N1	4%[16.9 µM]	-1%[53 µM]	6%[21.6 µM]	6%[53 µM]	?
COc1ccc(NC(=O)c2oc3ccccc3c2NC(=O)Cc2coc3cc(C)ccc23)cc1	1%	?	nt	1%	nt
COc1ccc(OC)c2c1C(=O)C(Cl)=C(Cl)C2=O	0%	-2%	0.45µM*	4%	0%
Cc1ccc(Cl)cc1N1CCN(C(=O)C2CCN(S(=O)(=O)c3cccc4nonc34)CC2)CC1	-1%	7.9µM*[quencher]	nt	0%	nt
Cc1cccc(N=Nc2c(C)c(C#N)c(O)[nH]c2=O)c1	-1%	3%	5µM*	4%	-3%
O=C(NC1CCCCCC1)c1ccc2c(c1)sc1nc(-c3ccc(F)cc3)cn12	0%	1µM*[quencher]	nt	-12%	nt
COc1cc(/C=C(\C#N)c2nc3ccc(C)cc3[nH]2)ccc1OC(C)C	?	3%	nt	-1%	nt
CCCN(CCC)CCNC(=O)c1nn(C)c2c1CS(=O)(=O)c1ccccc1-2	0%	8%	nt	1%	nt
COC(=O)c1cc(=O)c(O)c2c(O)c(O)ccc2c1	0%	?	2.8µM*	-2%	nt
CCCCCCCCCCCCC[N+](C)(C)Cc1ccccc1	-1%	-2%	-55%	0%	18%
CN1C(=O)/C(=C/c2ccc(-c3ccccc3[N+](=O)[O-])o2)SC1=Nc1ccc(Cl)c(C(=O)O)c1	0%	-9%	14µM*	-3%	-9%
COc1cc(/C=C(\C#N)c2ccccn2)ccc1OCC(=O)Nc1ccc(Br)cc1	-2%	0%	9%	-6%	-2%
Cc1ccc(-n2cccc2/C=C2/NC(=O)N(CC(=O)Nc3cccc(C)c3)C2=O)cc1	-3%	-2%	7.9µM*	6%	-8%
Cc1[nH]c(=O)cc2ccccc12	0%	0%	8.9µM*	9%	-10%
O=C(Oc1ccccc1)N1CCC2(CC1)CCN(c1ccncc1)CC2	nt	nt	2.8µM*	nt	nt
CCS(=O)(=O)Nc1ccc(-c2cc(-c3ccccc3)c3cc(C)ccc3n2)cc1	-1%	0.14µM*[quencher]	-15%	-15%[53 µM]	-3%
SMILES	Epigenetic derep	TexasRed fluor	RGS12 GoLoco inh	TRb-SRC2 inh	CBFb-RUNX1 inh
CSc1nc(N)nc(SCC(=O)Nc2ccc(Cl)cc2)c1C#N	2%	0%	53%	7%	0%
CCN(CC)C(=O)CSc1nc(-c2cccs2)cc(-c2cccs2)c1C#N	35µM*	-2%	13%	-8%	4%
CC1(C)CC(N2CCN(Cc3ccccc3)CC2)=CC(=[N+]2CCCCC2)C1	-1%	-2%	25µM*	-5%	16%
C[n+]1ccc(/C=C/c2ccc(Br)cc2)cc1	-1%	-1%	20µM*	-1%	3%
CCCCOCC(C)OCC(C)O (centres undefined)	nt	-4%[201 µM]	nt	5%[201 µM]	nt
Cc1ccc(NC(=O)CSc2nnc(-c3cccnc3)s2)cc1	0%	0.32µM*[quencher]	-2%	?	-6%
Cc1ccc(N=Cc2sc(O)c3ccccc23)cc1	16µM*	-5%	0%	3%	?
CC1CCN(S(=O)(=O)c2nnc(NC(=O)c3cccc(Br)c3)s2)CC1	0%	-1%	nt	-8%	nt
Cc1nnc(NN)n(N)c1=O	1%	-1%	8.9µM*	-2%	1%
O=c1oc(=O)c2cc3c(=O)oc(=O)c3cc12	nt	0%[201 µM]	nt	10%[201 µM]	nt
COC(=O)[C@H]1C[C@@H]1[C@H](NC(C)=O)c1ccccc1	1%	-22%	1.3µM*	-8%	0%
N#Cc1c(C(F)(F)F)cc(-c2cccs2)nc1SCC(=O)Nc1cccc(Br)c1	10µM*	0%	nt	?	nt
C[n+]1ccc(/C=C/c2ccc3ccccc3c2)cc1	0%	-5%	-29%	-2%	5%
CCOC(=O)CNc1oc(-c2ccccc2)nc1-c1ccccc1	0%	-3%	1%	11%	14%
O=[N+]([O-])c1ccc(/C=N/NC(=S)Nc2ccc(Cl)cc2Cl)s1	22µM*	-3%	17%	4%	-22%
N=c1n(Cc2ccccc2)c2ccccc2n1Cc1ccccc1	11%	-1%	-1%	1%	26%
CCn1c(C)nc2cc(C(=O)NNC(=O)CCC3CCCCC3)ccc21	8%	3.5µM*[quencher]	58%	?	1%
CN(C)c1ccc(NC(=O)CSCc2nc3c(nnn3Cc3ccc(F)cc3)c(=O)[nH]2)cc1	-1%	-8%	3.5µM*	5%	-22%
O=C(Cn1sc2ccccc2c1=O)NC12CC3CC(CC(C3)C1)C2	1%	1%	28µM*	-2%	-6%
Cn1cc(S(=O)(=O)c2cccc(Cl)c2)c(=O)c2cc(F)c(N3CCN(c4ccccc4)CC3)cc21	0%	158µM*[quencher]	nt	-30%	nt
CN(C)/C=C1\C=C2C(=O)c3ccccc3N2C1=O	7%	-6%	13µM*	6%	0%
COc1cc2ccc(=O)oc2cc1O	3%	-4%	28µM*!	-10%	9%[21.7 µM]
O=C(N/N=C/c1ccc(F)cc1)c1cc(-c2ccco2)nc2ccccc12	3%	32µM*[quencher]	9%	3%	nt
Cc1ccc(CNCc2ccccc2)s1	-1%	18µM*[quencher]	nt	-13%	nt
C=C(C)C(=O)/C=C/c1ccc(Br)cc1	?	-1%	6%	6%	11%
Cc1ccc(NC(=O)CSc2ncc(S(=O)(=O)c3ccccc3)c(=O)[nH]2)cc1C	0%	0.0003µM*[quencher]	5%	-22%[53 µM]	-2%
CCCCCCCCCCCCCCC(=O)OC	nt	-2%[201 µM]	nt	1%[201 µM]	nt
CCCN1C(=O)/C(=C/c2c(N3CCNC(=O)C3CC(=O)OC)nc3c(C)cccn3c2=O)SC1=S (centres undefined)	14µM*	-3%	192%	3%	12%
